Source: PubChem BioAssay (NCI)
Values joined by “and” are separate entries in the source; they are usually repeats but may differ in a detail not shown here. Equal values may be shown once. The panel holds about 83,000 compounds, 20% with a hit somewhere; the sample as a whole holds those more often.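 The endpoint reported here, percent growth, reads 100 for growth as untreated, 0 for no net growth and -100 for all cells dead.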 Active and inactive are the calls of the source. How the source made its calls: active means growth percent below 10; inactive means the rest.

Columns and labels:
Experiment in all cases: NCI-60 one-dose screen, 48 h (100 = growth as untreated, 0 = no growth, -100 = all killed)
Conditions in all cases: 10 µM unless noted
HCT-15 colon = test system: HCT-15 colon
HT29 colon = test system: HT29 colon
SNB-75 CNS = test system: SNB-75 CNS
SNB-19 CNS = test system: SNB-19 CNS
U251 CNS = test system: U251 CNS
PC-3 prostate = test system: PC-3 prostate
SK-MEL-5 melanoma = test system: SK-MEL-5 melanoma
UACC-62 melanoma = test system: UACC-62 melanoma
LOX IMVI melanoma = test system: LOX IMVI melanoma
SK-MEL-28 melanoma = test system: SK-MEL-28 melanoma

Structure (SMILES) | growth (HCT-15 colon) | growth (HT29 colon) | growth (SNB-75 CNS) | growth (SNB-19 CNS) | growth (U251 CNS) | growth (PC-3 prostate) | growth (SK-MEL-5 melanoma) | growth (UACC-62 melanoma) | growth (LOX IMVI melanoma) | growth (SK-MEL-28 melanoma)
CC(C)(C)C1CCC(=NO)CC1 (stereo not given) | 106% (inactive) | 95% (inactive) | 85.6% (inactive) | 96% (inactive) | 99.9% (inactive) | 86.7% (inactive) | 104% (inactive) | 99.4% (inactive) | 99.8% (inactive) | 110% (inactive)
CCN(CC)CCNC(=O)c1ccc(NCN2C(=O)NC(c3ccccc3)(c3ccccc3)C2=O)cc1 | 113% (inactive) and 105% (inactive) | 108% (inactive) and 112% (inactive) | 103% (inactive) and 97.1% (inactive) | 109% (inactive) and 105% (inactive) | 95.2% (inactive) and 102% (inactive) | 97.6% (inactive) and 93% (inactive) | 101% (inactive) and 109% (inactive) | 104% (inactive) and 97% (inactive) | 95.1% (inactive) and 97.6% (inactive) | 117% (inactive)
CN(C)C(=S)N(C)C | 102% (inactive) | 95.6% (inactive) | 86.3% (inactive) | 110% (inactive) | 105% (inactive) | 92.9% (inactive) | 108% (inactive) | 108% (inactive) | 98.4% (inactive) | 118% (inactive)
CC1=CC(=O)C=CC1=Nc1ccc(N(C)C)cc1 | 96.8% (inactive) and 32.4% (inactive) | 105% (inactive) and 45.1% (inactive) | 123% (inactive) and 76.4% (inactive) | 97.1% (inactive) and 73.4% (inactive) | 21.2% (inactive) | 56% (inactive) and 12.1% (inactive) | 89.4% (inactive) and 17.6% (inactive) | 88.1% (inactive) and 18.2% (inactive) | 83.4% (inactive) | 96.8% (inactive) and 74.7% (inactive)
O=c1[nH]c(=O)n(C2OC(CO)C(O)C2O)cc1I (stereo not given) | 114% (inactive) and 107% (inactive) | 96.9% (inactive) | 91.6% (inactive) and 87.6% (inactive) | 108% (inactive) and 107% (inactive) | 99.1% (inactive) and 111% (inactive) | 87.4% (inactive) and 91.9% (inactive) | 101% (inactive) and 113% (inactive) | 102% (inactive) and 103% (inactive) | 98.9% (inactive) and 92.4% (inactive) | 106% (inactive) and 110% (inactive)
COc1ccc2oc3cc(NCCN(C)C)ccc3c(=O)c2c1 | 90.6% (inactive) and 67% (inactive) | 69.8% (inactive) and 53% (inactive) | 87.2% (inactive) and 81.5% (inactive) | 92.7% (inactive) and 76.1% (inactive) | 76.7% (inactive) | 83.6% (inactive) and 70.9% (inactive) | 93.3% (inactive) and 75.5% (inactive) | 100% (inactive) and 101% (inactive) | 83% (inactive) and 58.2% (inactive) | 96.1% (inactive) and 91.3% (inactive)
N=c1sc2ccccc2n1CC(=O)O | 103% (inactive) | 98% (inactive) | 100% (inactive) | 101% (inactive) | 91.8% (inactive) | 92.7% (inactive) | 104% (inactive) | 97.2% (inactive) | 98.7% (inactive) | 112% (inactive)
NNc1ncnc2cccc(Cl)c12 | 97.8% (inactive) | 95% (inactive) | 101% (inactive) | 103% (inactive) | 95.4% (inactive) | 93.3% (inactive) | 91% (inactive) | 92% (inactive) | 94.6% (inactive) | 103% (inactive)
COC(=O)c1cc(C(=O)OC)cc([N+](=O)[O-])c1 | 105% (inactive) | 111% (inactive) | 72.5% (inactive) | 118% (inactive) | 94.4% (inactive) | 98.7% (inactive) | 109% (inactive) | 102% (inactive) | 104% (inactive) | 108% (inactive)
O=[N+]([O-])c1ccc(N/N=C/C2CCCCCC2)c([N+](=O)[O-])c1 | 89.1% (inactive) | 100% (inactive) | 117% (inactive) | 102% (inactive) | 96.8% (inactive) | 79.7% (inactive) | 96.9% (inactive) | 81% (inactive) | 89.2% (inactive) | 99.7% (inactive)
Cc1cnc(N)s1 | 105% (inactive) | 100% (inactive) | 71.5% (inactive) | 91.4% (inactive) | 95.5% (inactive) | 88.9% (inactive) | 97.5% (inactive) | 90.7% (inactive) | 98.6% (inactive) | 99.1% (inactive)
COc1ccccc1OCC(O)CO (stereo not given) | 95.1% (inactive) and 105% (inactive) | 100% (inactive) and 103% (inactive) | 87.7% (inactive) and 90.7% (inactive) | 96.4% (inactive) and 84.9% (inactive) | 96.9% (inactive) and 81.3% (inactive) | 52.3% (inactive) and 91.5% (inactive) | 104% (inactive) and 100% (inactive) | 100% (inactive) | 99.5% (inactive) and 100% (inactive) | 95.5% (inactive) and 108% (inactive)
Cc1ccc2cccc([N+](=O)[O-])c2n1 | 105% (inactive) and 96.9% (inactive) | 99% (inactive) and 96% (inactive) | 106% (inactive) and 79.5% (inactive) | 109% (inactive) and 99% (inactive) | 105% (inactive) and 103% (inactive) | 99.7% (inactive) and 102% (inactive) | 99.1% (inactive) and 105% (inactive) | 102% (inactive) | 100% (inactive) and 94.8% (inactive) | 109% (inactive) and 111% (inactive)
COCCCNC1=C(C#N)C(=O)NC(c2cccs2)S1 (stereo not given) | 98.2% (inactive) | 99.9% (inactive) | 83.2% (inactive) | 94.4% (inactive) | 100% (inactive) | 100% (inactive) | 95.3% (inactive) | 91.7% (inactive) | 105% (inactive) | 113% (inactive)
CCC(=O)Oc1ccc(OCc2ccccc2)cc1 | 103% (inactive) and 97% (inactive) | 98.7% (inactive) and 91.2% (inactive) | 98.2% (inactive) and 105% (inactive) | 97.7% (inactive) and 96.5% (inactive) | 87.7% (inactive) and 80.8% (inactive) | 77.6% (inactive) and 58.7% (inactive) | 84.1% (inactive) and 73.6% (inactive) | 81.8% (inactive) and 79.9% (inactive) | 88.8% (inactive) and 84.7% (inactive) | 122% (inactive) and 111% (inactive)
COc1ccc(CCl)c(C)c1OC | 106% (inactive) | 102% (inactive) | 104% (inactive) | 107% (inactive) | 97.6% (inactive) | 94.2% (inactive) | 90.8% (inactive) | 99.5% (inactive) | 94.3% (inactive) | 109% (inactive)
CCCCOC1NC(=O)NC(=O)C1(F)C(=O)OCC (stereo not given) | 70% (inactive) and 48.2% (inactive) | 74.1% (inactive) and 52.3% (inactive) | 78% (inactive) and 81.8% (inactive) | 101% (inactive) and 82.6% (inactive) | 91.6% (inactive) | 88.4% (inactive) and 85.6% (inactive) | 81% (inactive) and 66.9% (inactive) | 72% (inactive) and 52.8% (inactive) | 73.5% (inactive) and 52.5% (inactive) | 83.4% (inactive) and 70.7% (inactive)
Nc1c(S(=O)(=O)O)cc(Br)c2c1C(=O)c1ccccc1C2=O | 107% (inactive) and 114% (inactive) | 100% (inactive) and 108% (inactive) | 86.7% (inactive) and 90.7% (inactive) | 111% (inactive) and 107% (inactive) | 102% (inactive) and 105% (inactive) | 92% (inactive) and 84.9% (inactive) | 99.6% (inactive) and 90.8% (inactive) | 108% (inactive) and 104% (inactive) | 102% (inactive) and 103% (inactive) | 109% (inactive) and 113% (inactive)
CC(=O)Oc1cc(C(C)C)c(OCCN(C)C)cc1C | 105% (inactive) and 104% (inactive) | 110% (inactive) and 115% (inactive) | 102% (inactive) and 89.9% (inactive) | 105% (inactive) and 98.2% (inactive) | -90.7% (active) and 97.7% (inactive) | 92% (inactive) and 103% (inactive) | 106% (inactive) and 103% (inactive) | 99.7% (inactive) and 94% (inactive) | 94% (inactive) and 102% (inactive) | 119% (inactive) and 88.5% (inactive)
